Reference: PubChem BioAssay (NCATS)
Where “and” joins values, the source holds several entries; their conditions need not be identical. Identical values can stand only once. Results filed as inconclusive are left out. Calls of active or inactive are those of the source. The call rests on the fitted dose curve; in most records, active means well fitted curve in the direction sought with a large enough effect; inconclusive means small, poorly fitted or top-dose-only effect, or another doubt; inactive means no such curve, though single readings can be large; an effect the other way counts as inactive or inconclusive.

Assays:
HaCat [1] = test: Cytotoxic Profiling of Annotated Libraries Using Quantitative High-Throughput Screening (AID 1296008); details: Five cell lines viability, CellTiter-Glo ATP luminescence, 48-72 h; max response: stronger effect = lower value; further: nearly all actives have a fitted effect of over 60% in size
Summary of the method: (§1)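 Cytotoxicity was measured as CellTiter-Glo ATP luminescence, read after 10 min at room temperature. Compound treatment of the cells lasted 48 or 72 hr at 37 degrees Celsius in a qHTS format.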

KB-3-1 = test: as above; details: Five cell lines viability, CellTiter-Glo ATP luminescence, 48-72 h; max response: stronger effect = lower value
Summary of the method: as §1

NIH3T3 [2] = test: as above; details: Five cell lines viability, CellTiter-Glo ATP luminescence, 48-72 h; max response: stronger effect = lower value
Summary of the method: as §1

MCC-13 = test: qHTS assay to identify novel small-molecules to repurpose for Merkel cell carcinoma treatment (AID 1296009); details: MCC and control cell lines, CellTiter-Glo viability, 72 h; series mostly up to 46 µM; further: nearly all actives have a fitted effect of over 60% in size
Summary of the method: (§2)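 Cell viability, measured as CellTiter-Glo luminescence, was normalized between DMSO and no-cell wells. The cells had been exposed to 8- or 11-point compound dilutions for 72 hr at 37 degree celsius.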

MCC-26 = test: as above; details: MCC and control cell lines, CellTiter-Glo viability, 72 h; series mostly up to 46 µM
Summary of the method: as §2

MKL-1 = test: as above; details: MCC and control cell lines, CellTiter-Glo viability, 72 h; series mostly up to 46 µM
Summary of the method: as §2

MKL-2 = test: as above; details: MCC and control cell lines, CellTiter-Glo viability, 72 h; series mostly up to 46 µM
Summary of the method: as §2

UISO = test: as above; details: MCC and control cell lines, CellTiter-Glo viability, 72 h; series mostly up to 46 µM
Summary of the method: as §2

WaGa = test: as above; details: MCC and control cell lines, CellTiter-Glo viability, 72 h; series mostly up to 46 µM
Summary of the method: as §2

HACAT [3] = test: as above; details: MCC and control cell lines, CellTiter-Glo viability, 72 h; at 44.8 µM (top of the series) unless noted
Summary of the method: as §2

C33A = test: Primary qHTS to identify gynecologic anti-cancer compounds using libraries of approved drugs and bioactive compounds (AID 1345084); details: Gynecologic cancer cell panel viability, ATPlite luminescence, 48 h; series mostly up to 57.5 µM; further: nearly all actives have a fitted effect of over 55% in size
Summary of the method: (§3)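 Luminescence from the ATPlite ATP-monitoring reagent indicates viable cell number; lower signal means cytotoxicity. Cells received compound 16 h after seeding and were exposed for 48 h across five concentrations.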

CAOV3 = test: as above; details: Gynecologic cancer cell panel viability, ATPlite luminescence, 48 h; series mostly up to 57.5 µM
Summary of the method: as §3

CASKI = test: as above; details: Gynecologic cancer cell panel viability, ATPlite luminescence, 48 h; series mostly up to 57.5 µM
Summary of the method: as §3

Es-2 = test: as above; details: Gynecologic cancer cell panel viability, ATPlite luminescence, 48 h; series mostly up to 57.5 µM
Summary of the method: as §3

HeLa = test: as above; details: Gynecologic cancer cell panel viability, ATPlite luminescence, 48 h; series mostly up to 57.5 µM
Summary of the method: as §3

Hek293T [4] = test: as above; details: Gynecologic cancer cell panel viability, ATPlite luminescence, 48 h, control line for the selectivity index; series mostly up to 57.5 µM
Summary of the method: as §3

JEG-3 = test: as above; details: Gynecologic cancer cell panel viability, ATPlite luminescence, 48 h; series mostly up to 57.5 µM
Summary of the method: as §3

HEK293T [5] = test: qHTS assay to identify novel small-molecules to repurpose for Merkel cell carcinoma treatment (AID 1296009); details: MCC and control cell lines, CellTiter-Glo viability, 72 h; at 44.8 µM (top of the series) unless noted; further: nearly all actives have a fitted effect of over 60% in size
Summary of the method: as §2

NIH3T3 [6] = test: as above; details: MCC and control cell lines, CellTiter-Glo viability, 72 h; at 44.8 µM (top of the series) unless noted
Summary of the method: as §2
On the % scale 0 is the no-effect control and ±100 the full control effect.

c1ccc2c(CN3CCNCC3)cccc2c1
inactive: max response (HaCat [1]) 2.18% | outcome (KB-3-1) | max response (NIH3T3 [2]) 4.9% | Potency (MCC-13) | Potency (MCC-26) | Potency (MKL-1) | Potency (MKL-2) | Potency (UISO) | Potency (WaGa)

CCOP(=O)(NC(C)C)Oc1ccc(SC)c(C)c1 (stereo not drawn)
inactive: outcome (HaCat [1]) | max response (KB-3-1) -7.33% | max response (NIH3T3 [2]) -4.93% | outcome (HACAT [3]) inactive [at 92 µM] | Potency (MCC-13) | Potency (MCC-26) | Potency (MKL-1) | Potency (MKL-2) | Potency (UISO) | Potency (C33A) | Potency (CAOV3) | Potency (CASKI) | Potency (Es-2) | Potency (HeLa) | Potency (Hek293T [4]) | Potency (JEG-3)

O=S(=O)(O)C(F)(F)C(F)(F)C(F)(F)C(F)(F)F
inactive: max response (HaCat [1]) 2.96% | max response (KB-3-1) -15.1% | outcome (NIH3T3 [2]) | outcome (HEK293T [5]) inactive [at 92 µM] | Potency (MCC-13) | Potency (MCC-26) | Potency (MKL-1) | Potency (MKL-2) | outcome (NIH3T3 [6]) inactive [at 92 µM] | Potency (UISO) | Potency (WaGa) | Potency (C33A) | Potency (CAOV3) | Potency (CASKI) | Potency (Es-2) | Potency (HeLa) | Potency (Hek293T [4]) | Potency (JEG-3)

CCCCC(CC)COC(=O)c1ccccc1C(=O)OCC(CC)CCCC (stereo not drawn)
inactive: outcome (HaCat [1]) | max response (KB-3-1) -15.4% | max response (NIH3T3 [2]) -8.2% | outcome (HACAT [3]) inactive [at 92 µM] | outcome (HEK293T [5]) inactive [at 92 µM] | Potency (MCC-13) | Potency (MCC-26) | Potency (MKL-1) | Potency (MKL-2) | Potency (UISO) | Potency (WaGa) | Potency (C33A) | Potency (CAOV3) | Potency (CASKI) | Potency (Es-2) | Potency (HeLa) | Potency (Hek293T [4]) | Potency (JEG-3)

Cc1ccc(Cl)c(O)c1
inactive: max response (HaCat [1]) -3.88% | max response (KB-3-1) -1.89% | outcome (NIH3T3 [2]) | Potency (MCC-13) | Potency (MCC-26) | Potency (MKL-1) | Potency (MKL-2) | outcome (NIH3T3 [6]) | Potency (UISO) | Potency (WaGa) | Potency (C33A) | Potency (CASKI) | Potency (Es-2) | Potency (HeLa) | Potency (Hek293T [4]) | Potency (JEG-3)

C1=C2CCCN[C@H]2[C@@H]2C[C@H]1[C@@H]1CCCCN1C2
inactive: outcome (HaCat [1]) | max response (KB-3-1) 9.36% | outcome (NIH3T3 [2]) | outcome (HACAT [3]) | Potency (MCC-13) | Potency (MCC-26) | Potency (MKL-1) | Potency (MKL-2) | outcome (NIH3T3 [6]) | Potency (UISO) | Potency (WaGa)

C[C@]12Cc3cn[nH]c3C[C@@H]1CC[C@@H]1[C@H]2CC[C@@]2(C)[C@H]1CC[C@]2(C)O
inactive: outcome (HaCat [1]) | max response (KB-3-1) -0.691% | max response (NIH3T3 [2]) -12.4% | outcome (HACAT [3]) | Potency (MCC-13) | Potency (MCC-26) | Potency (MKL-1) | Potency (MKL-2) | Potency (UISO) | Potency (WaGa)

Cc1nc(-c2ccc(-c3ccc(C(=O)N4CCc5cc6c(cc54)C4(CCN(C)CC4)CO6)cc3)c(C)c2)no1
inactive: outcome (HaCat [1]) | max response (KB-3-1) 2.18% | max response (NIH3T3 [2]) 1.47% | outcome (HACAT [3]) | Potency (MCC-13) | Potency (MKL-1) | Potency (MKL-2) | Potency (UISO) | Potency (WaGa)

COc1ccc2c(c1)[C@]13CCCCC1C(C2)N(C)CC3 (stereo partly drawn)
inactive: max response (HaCat [1]) -2.03% | max response (KB-3-1) 9.18% | outcome (NIH3T3 [2]) | outcome (HEK293T [5]) | Potency (MCC-13) | Potency (MCC-26) | Potency (MKL-1) | Potency (MKL-2) | outcome (NIH3T3 [6]) | Potency (UISO) | Potency (WaGa)

O=C1C=CC[C@@H]2[C@H]3CCCN4CCC[C@@H](CN12)[C@@H]34
inactive: max response (HaCat [1]) -19.8% and -9.45% | max response (KB-3-1) 5.89% | outcome (NIH3T3 [2]) | outcome (HEK293T [5]) | Potency (MCC-13) | Potency (MCC-26) | Potency (MKL-1) | Potency (MKL-2) | outcome (NIH3T3 [6]) | Potency (UISO) | Potency (WaGa) | Potency (C33A) | Potency (CAOV3) | Potency (CASKI) | Potency (Es-2) | Potency (HeLa) | Potency (Hek293T [4]) | Potency (JEG-3)

C[C@]12COC(=O)C[C@@H]1CC[C@@H]1[C@H]2CC[C@@]2(C)[C@H]1CC[C@]2(C)O
inactive: outcome (HaCat [1]) | max response (KB-3-1) 0.496% | max response (NIH3T3 [2]) -1.39% | outcome (HACAT [3]) | Potency (MCC-13) | Potency (MCC-26) | Potency (MKL-1) | Potency (MKL-2) | Potency (UISO) | Potency (WaGa)

CC(=O)NCCc1c[nH]c2ccccc12
inactive: outcome (HaCat [1]) | outcome (KB-3-1) | outcome (NIH3T3 [2]) | outcome (HACAT [3]) inactive [at 92 µM] | outcome (NIH3T3 [6]) inactive [at 92 µM] | Potency (C33A) | Potency (CAOV3) | Potency (CASKI) | Potency (Es-2) | Potency (HeLa) | Potency (Hek293T [4]) | Potency (JEG-3)

COc1ccc(CC2NCCc3cc(OC)c(OC)cc32)cc1OC (stereo not drawn)
inactive: outcome (HaCat [1]) | max response (KB-3-1) -3.69% | max response (NIH3T3 [2]) -2.7% | outcome (HACAT [3]) | Potency (MCC-13) | Potency (MCC-26) | Potency (MKL-1) | Potency (MKL-2) | Potency (UISO) | Potency (WaGa)
